Measurements reported in PubChem BioAssay (NCATS).
Inconclusive results are not listed. Unless noted, calls follow the shape of the dose curve; as a rule, active = well fitted curve in either direction with a large enough effect (not every such curve was filed as active); inconclusive = small, poorly fitted or top-dose-only effect, or another doubt; inactive = flat fitted curve, though single readings scatter.

What was measured:
[1] = AP1 Signaling Pathway (AID 357); conditions: ME-180 AP-1-bla reporter, EGF-induced, beta-lactamase ratio, 5 h; at 17.2 µM (top of the series) unless noted;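 also: ME-180 reporter cells stimulated with EGF at its EC50 level; % is scaled to controls: 0 for no effect and ±100 for the full control effect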
Procedure, shortened: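 AP-1-bla ME-180 cells, Opti-MEM + 0.5% dialyzed FBS, plated overnight 37 °C. Cpd titration + EC50 EGF, 5 h 37 °C. CCF4 2.5 h RT; ex 405, em 460/530 ratio → %activity, AC50.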

[2] = NFAT Signaling Pathway (AID 444); conditions: Jurkat NFAT-bla M1, carbachol, beta-lactamase ratio, 5 h; at 17.2 µM (top of the series) unless noted;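 also: carbachol stimulus at about its EC50 of 1 µM final; % is scaled to controls: 0 for no effect and ±100 for the full control effect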
Procedure, shortened: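 Read-out: CCF4 FRET ratio (460 nm/530 nm) after 1 h RT dye loading, used for %activity and AC50 from titration series. Cells: Jurkat NFAT-β-lactamase/M1 line, treated with compound plus 1 uM carbachol for 5 h, 37 °C.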

[3] = Stat Signaling Pathway (AID 446); conditions: ME-180 (cervical carcinoma) SIE beta-lactamase reporter, IL-6 stimulated, 5 h; at 17.2 µM (top of the series) unless noted;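 also: ME-180 cervical cancer cells given 40 pM IL-6 alongside compound; SIE-controlled beta-lactamase reporter measured as 460/530 nm FRET emission ratio; % is scaled to controls: 0 for no effect and ±100 for the full control effect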
Procedure, shortened: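 IL-6/STAT signaling read in ME-180 cells via an SIE beta-lactamase reporter. Stimulus was 40 pM IL-6 (its AC50) for 5 hrs, so both activation and inhibition register.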

[4] = target: Glucocorticoid receptor (Homo sapiens) (UniProt P04150); test: GR-GFP Redistribution (AID 450;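 active = compounds whose dose series gives a full or clear partial fitted curve of increased nuclear translocation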; also: potency is read from the fitted curve at half-maximal effect)
Chain of Glucocorticoid receptor (Homo sapiens) (P04150 whole entry, looked up): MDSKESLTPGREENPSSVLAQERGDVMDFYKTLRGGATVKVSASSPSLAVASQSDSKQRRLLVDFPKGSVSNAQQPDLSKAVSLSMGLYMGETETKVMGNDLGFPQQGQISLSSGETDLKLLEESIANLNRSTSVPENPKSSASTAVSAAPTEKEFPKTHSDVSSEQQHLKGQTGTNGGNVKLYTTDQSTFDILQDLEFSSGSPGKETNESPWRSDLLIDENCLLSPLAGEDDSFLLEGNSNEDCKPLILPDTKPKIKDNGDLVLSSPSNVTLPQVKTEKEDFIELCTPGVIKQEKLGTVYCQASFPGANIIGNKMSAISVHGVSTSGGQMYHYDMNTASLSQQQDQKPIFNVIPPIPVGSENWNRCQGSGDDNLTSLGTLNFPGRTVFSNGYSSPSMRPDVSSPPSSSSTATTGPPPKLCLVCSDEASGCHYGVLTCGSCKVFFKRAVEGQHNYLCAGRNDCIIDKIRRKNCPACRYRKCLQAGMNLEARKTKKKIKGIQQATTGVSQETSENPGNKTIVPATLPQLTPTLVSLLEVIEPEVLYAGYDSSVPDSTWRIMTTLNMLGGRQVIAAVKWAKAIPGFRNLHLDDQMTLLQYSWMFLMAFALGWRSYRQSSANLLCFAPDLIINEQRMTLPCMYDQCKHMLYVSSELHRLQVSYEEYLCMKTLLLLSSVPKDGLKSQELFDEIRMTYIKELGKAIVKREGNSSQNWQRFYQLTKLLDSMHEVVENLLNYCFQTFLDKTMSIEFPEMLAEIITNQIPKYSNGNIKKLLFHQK

Cc1cc(C)c(S(=O)(=O)O)c(C)n1
inactive: activity change, negative = inhibition [1] 6.1% | activity change, negative = inhibition [2] -2.21% | activity, negative = inhibition [3] 6.56% | Potency [4] > 20.6 µM

Cc1cc(C)n(C(=O)CNC(=O)CCc2ccccc2)n1
inactive: activity change, negative = inhibition [1] 8.64% | activity change, negative = inhibition [2] 9.94% | activity, negative = inhibition [3] 2.58% | Potency [4] > 20.6 µM

C=C(Br)Cn1c(CCCC)nc2ccccc21
inactive: activity change, negative = inhibition [1] -12.4% | activity change, negative = inhibition [2] 1.5% | activity, negative = inhibition [3] 4.16% | Potency [4] > 20.6 µM

CNC(=O)c1cc2ccccc2o1
inactive: activity change, negative = inhibition [1] 8.83% | activity change, negative = inhibition [2] -13.4% | activity, negative = inhibition [3] 2.75% | Potency [4] > 20.6 µM

C=CCNc1nc(C2(C)CC3(CC(C)(C)OC3=O)C(=O)O2)cs1 (stereo not given)
inactive: activity change, negative = inhibition [1] -3.51% | activity change, negative = inhibition [2] -7.31% | activity, negative = inhibition [3] -18.1% | Potency [4] > 20.6 µM

COC(=O)c1ccc(OC(=O)c2ccc(OC)c(OC)c2)c(OC)c1
inactive: activity change, negative = inhibition [1] -0.243% | activity change, negative = inhibition [2] -10.5% | activity, negative = inhibition [3] -2.16% | Potency [4] > 20.6 µM

O=c1[nH]cnc2c1cnn2Cc1ccccc1
inactive: activity change, negative = inhibition [1] 2.81% | activity change, negative = inhibition [2] -7.78% | activity, negative = inhibition [3] 6.19% | Potency [4] > 20.6 µM

Cc1ccc(N(CN2C(=O)C3CC=CCC3C2=O)C(=O)c2ccco2)cc1Cl (stereo not given)
inactive: activity change, negative = inhibition [1] -4.76% | activity change, negative = inhibition [2] 9.09% | activity, negative = inhibition [3] -11% | Potency [4] > 20.6 µM

COC(=O)CC1SC(=O)NC1=O (stereo not given)
inactive: activity change, negative = inhibition [1] 6.96% | activity change, negative = inhibition [2] 5.58% | activity, negative = inhibition [3] 7.23% | Potency [4] > 20.6 µM

c1ccc(-c2nn3c(C4CCCCC4)nnc3s2)cc1
inactive: activity change, negative = inhibition [1] -19.5% | activity change, negative = inhibition [2] -5.79% | activity, negative = inhibition [3] 18.2% | Potency [4] > 20.6 µM

COC(=O)Cn1cc(C(=O)OC)cc(Br)c1=O
inactive: activity change, negative = inhibition [1] 8.29% | activity change, negative = inhibition [2] 0.926% | activity, negative = inhibition [3] -0.311% | Potency [4] > 20.6 µM

CC(C)CC(=O)Nc1ccccc1N1CCCC1
inactive: activity change, negative = inhibition [1] 8.1% | activity change, negative = inhibition [2] 8.79% | activity, negative = inhibition [3] 0.417% | Potency [4] > 20.6 µM

CC(C)CCNc1nc2c(cc1C#N)COC(C)(C)C2
inactive: activity change, negative = inhibition [1] -23.1% | activity change, negative = inhibition [2] 4.17% | activity, negative = inhibition [3] 4.4% | Potency [4] > 20.6 µM

COc1cc([C@@H]2[C@H]3CN(C)CC=C3C(C#N)=C(N)C2(C#N)C#N)cc2c1OCO2
inactive: activity change, negative = inhibition [1] -11% | activity change, negative = inhibition [2] 9.82% | activity, negative = inhibition [3] 10.9% | Potency [4] > 20.6 µM

COc1ccc(NC2CC(=O)N(C)C2=O)cc1 (stereo not given)
inactive: activity change, negative = inhibition [1] 9.53% | activity change, negative = inhibition [2] -9.34% | activity, negative = inhibition [3] 11.9% | Potency [4] > 20.6 µM

COc1ccc(C(CC(=O)N2CCOCC2)C(C)C)cc1 (stereo not given)
inactive: activity change, negative = inhibition [1] 8.67% | activity change, negative = inhibition [2] 3.99% | activity, negative = inhibition [3] -3.69% | Potency [4] > 20.6 µM

O=C(Nc1ccc2c(c1)OCO2)c1cncc(Br)c1
inactive: activity change, negative = inhibition [1] -12.1% | activity change, negative = inhibition [2] -3.16% | activity, negative = inhibition [3] -14.9% | Potency [4] > 20.6 µM

CC1(C)CN(O)CCN1O
inactive: activity change, negative = inhibition [1] 29.1% | activity change, negative = inhibition [2] 0.875% | activity, negative = inhibition [3] 7.69% | Potency [4] > 20.6 µM

COc1nnnc2c1sc1nc(N3CCOCC3)c3c(c12)CC(C)(C)OC3
inactive: activity change, negative = inhibition [1] -3.49% | activity change, negative = inhibition [2] -9.1% | activity, negative = inhibition [3] -7.42% | Potency [4] > 20.6 µM

Cc1c(C(Nc2ccccn2)c2ccccc2)c(=O)n(-c2ccccc2)n1C (stereo not given)
inactive: activity change, negative = inhibition [1] -3.17% | activity change, negative = inhibition [2] 2.74% | activity, negative = inhibition [3] 8.77% | Potency [4] > 20.6 µM

Cc1nnc2n(-c3ccccc3)c(=O)c3c4c(sc3n12)COC(C(C)C)C4 (stereo not given)
inactive: activity change, negative = inhibition [1] -3.43% | activity change, negative = inhibition [2] -28.2% | activity, negative = inhibition [3] 4.52% | Potency [4] > 20.6 µM

CCCC1CC(=O)OC1(C)C(=O)CSc1n[nH]c(-c2ccccc2)n1 (stereo not given)
inactive: activity change, negative = inhibition [1] -6.44% | activity change, negative = inhibition [2] 8.59% | activity, negative = inhibition [3] -7.88% | Potency [4] > 20.6 µM

Cc1[nH]c(=O)[nH]c(=O)c1S(=O)(=O)N1CCCC1
inactive: activity change, negative = inhibition [1] 11.7% | activity change, negative = inhibition [2] -7.3% | activity, negative = inhibition [3] 12% | Potency [4] > 20.6 µM

C[C@@H]1C[C@H](Nc2ccccc2)c2ccccc2N1C(=O)c1cccnc1
inactive: activity change, negative = inhibition [1] 5.62% | activity change, negative = inhibition [2] -3.58% | activity, negative = inhibition [3] -2.73% | Potency [4] > 20.6 µM

Cn1c(NCc2cccnc2)nc2c1c(=O)n(Cc1ccccc1F)c(=O)n2C
inactive: activity change, negative = inhibition [1] -1.33% | activity change, negative = inhibition [2] -10.3% | activity, negative = inhibition [3] -20.6% | Potency [4] > 20.6 µM
